High-throughput results from PubChem BioAssay.
This is a sample that favours compounds with a hit; in the whole collection about 2.4% have one here.
Cruzain noTriton – inhibitors of Trypanosoma cruzi cruzain without detergent; purified cruzain, Z-FR-AMC fluorescence, no detergent; Potency, µM, usual class: inhibitors; AID 1476; 200,000 compounds, 2.3% hits; further: nearly all actives have a fitted effect of over 40% in size
Target sequence (P25779 123-467 limits assumed): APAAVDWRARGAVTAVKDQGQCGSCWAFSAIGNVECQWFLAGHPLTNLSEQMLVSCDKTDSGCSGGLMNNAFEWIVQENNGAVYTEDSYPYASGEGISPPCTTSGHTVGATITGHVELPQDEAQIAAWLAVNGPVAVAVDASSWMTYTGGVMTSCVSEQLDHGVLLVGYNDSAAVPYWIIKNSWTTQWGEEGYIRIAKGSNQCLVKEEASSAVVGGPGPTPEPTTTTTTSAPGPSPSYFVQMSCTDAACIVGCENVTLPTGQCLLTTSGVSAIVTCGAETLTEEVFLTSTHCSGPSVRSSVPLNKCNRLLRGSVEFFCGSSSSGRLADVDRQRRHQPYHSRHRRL
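Purified cruzain at 1.5 nM, pre-incubated 15 min with compound at room temperature in 100 mM sodium acetate pH 5.5, 5 mM DTT, 0.00005% Triton X-100. Reaction started with 2 uM Z-FR-AMC; AMC fluorescence increase over 60 s gives rate.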
Cruzain inh Det – blocks cruzain activity in presence of Triton detergent; 200,000 compounds, 0.43% hits; purified cruzain, Z-FR-AMC fluorescence, 0.01% Triton; P25779; AID 1478; Potency, µM, most hits filed as inhibitors; further: nearly all actives have a fitted effect of over 40% in size
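Compounds were screened in titration against cruzain (1.5 nM) with 0.01% Triton X-100 to counter colloidal aggregation. Activity was the AMC fluorescence increase over 60 s after adding 2 uM Z-FR-AMC at pH 5.5.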
A number is an active result; . = inactive; ? = inconclusive. The call rests on the fitted dose curve; in most records, active means well fitted curve in the direction sought with a large enough effect; inconclusive means small, poorly fitted or top-dose-only effect, or another doubt; inactive means no such curve, though single readings can be large; an effect the other way counts as inactive or inconclusive.

SMILES	Cruzain noTriton	Cruzain inh Det
C=CC[C@@H](C(=O)O)c1ccccc1	.	.
Cc1cccc(NC(=S)N/N=C/c2ccc(Cl)c([N+](=O)[O-])c2)c1	31.6µM	.
O=C(CNC(=O)c1ccccc1)NCC(=O)OCC(=O)c1ccc(F)cc1	.	.
COc1ccccc1NC(=O)NCc1ccc2c(c1)OCO2	.	.
Cc1ccc(CNC(=O)Nc2cc(C(=O)NCc3cccc(F)c3)ccc2N2CCCC2)cc1	.	.
O=C(Nc1ncc(Cc2cccc(Cl)c2)s1)c1ccc([N+](=O)[O-])cc1	?	.
Cc1ccc(OCc2nc(-c3ccc(C(=O)N4CCN(c5cc(Cl)ccc5C)CC4)cc3)oc2C)cc1	.	.
CCOc1ccc(S(=O)(=O)N(C)c2ccc(OCC(=O)Nc3nc(-c4cc(OC)ccc4OC)cs3)cc2)cc1	7.94µM	.
CN(c1ccccc1)S(=O)(=O)c1ccc(Cl)c(C(=O)Nc2ccc(-c3nc4ccccc4[nH]3)cc2)c1	12.6µM	.
Cc1cc(C(=O)OCC(=O)NC(C)(C)C)c2ccccc2n1	.	.
COCCCn1c(-c2ccco2)nc2ccccc2c1=O	.	.
CCc1ccc(OCCSc2nc(-c3cccc(C)c3)nc3cc(=O)[nH]n23)cc1	.	.
CCOC(=O)c1ccc(-c2ccc(/C=C(\C#N)C(=O)Nc3c(C)cccc3Cl)o2)cc1	.	.
COc1cccc2cc(C(=O)N3CCc4ccccc43)c(=O)oc12	.	.
COc1ccccc1NC(=O)c1sc2ncn(Cc3ccccc3Cl)c(=O)c2c1C	.	.
O=C(O)CSC1=NCCN1	.	.
O=C1OCCN1C(=O)[C@H]1[C@H](c2ccccc2)C(c2ccc(F)cc2)=NN1c1ccc(Br)cc1	20µM	.
COc1cccc(CN2c3ccccc3-c3nc(SCC(=O)Nc4ccccc4Cl)ncc3S2(=O)=O)c1	15.8µM	.
CCc1ccc(S(=O)(=O)c2nnn3c2nc(NCc2ccccc2)c2cc(Cl)ccc23)cc1	?	.
COc1ccc(CSc2nnnn2Cc2ccccc2)cc1OC	.	.
CCc1nn(CCCC(=O)N2CCN(c3cc(Cl)ccc3C)CC2)c(=O)c2cc3occc3n12	?	.
CCCSCCCNC(=O)c1ccc2nc(Cc3ccccc3)oc2c1	.	.
O=C(CSc1ncc2c(n1)-c1cc(Cl)ccc1N(Cc1ccccc1)S2(=O)=O)NCCc1ccccc1	.	.
O=C(CSc1nc2c([nH]c3ccccc32)c(=O)n1-c1ccccc1)Nc1ccc2c(c1)OCCO2	25µM	.
CCOc1ccc(CCNC(=O)C2CCN(c3nnc(-n4cccc4)s3)CC2)cc1OCC	.	.
SMILES	Cruzain noTriton	Cruzain inh Det
CCN(C(=O)Cn1ncc2c1-c1cc(C)ccc1OC2)c1cc(Cl)ccc1OC	?	.
S=C1SCN(C2CCCCCCCCCCC2)CN1C1CCCCCCCCCCC1	.	.
Cc1ccc(Cc2cnc(NC(=O)/C(C#N)=C/c3ccc(-c4ccc([N+](=O)[O-])cc4)o3)s2)cc1	2.5µM	.
O=C(CCN1C(=O)/C(=C\c2ccccc2Cl)SC1=S)N1CCN(c2ccccc2)CC1	15.8µM	.
COc1ccc(/C=C2\SC(=S)N(CCC(=O)NC3=NCCS3)C2=O)cc1OC	.	.
Cc1cc(C)c2oc(-c3ccc(NC(=O)c4cc(Br)ccc4Cl)cc3)nc2c1	2.5µM	.
O=C(N/N=C\c1ccc(OC(=O)c2cccs2)cc1)c1ccc(Cl)cc1	10µM	.
CCOc1ccccc1-n1nnc(-c2nc(-c3ccccc3C)no2)c1C	.	.
N=P(N1CCOCC1)(N1CCOCC1)C12CC3CC(CC(C3)C1)C2	25µM	28µM
O=c1c(-c2cccs2)nc2cnc(Oc3ccccc3)nc2n1Cc1cccs1	?	.
COc1cc(SC#N)ccc1N=Cc1c(C)[nH]n(-c2ccc(Cl)cc2)c1=O	20µM	.
O=C1c2ccccc2OC2(C=Cc3ccccc3O2)N1Cc1ccccc1 (stereo not drawn)	25µM	.
O=C(c1ccc(Cl)s1)N1CCN(c2nc3ccccc3s2)CC1	.	.
CCn1c(NCc2cccc(Cl)c2)nc2ccccc21	.	.
Oc1ccc(Cl)cc1-c1cc(-c2ccccc2)n[nH]1	.	.
COc1cc2cc3c4c(cc(OC)c(OC)c4c2cc1OC)CCN3C	?	.
CCOc1cc(CNC(=O)C(NS(=O)(=O)c2cccs2)C(C)C)cc(OCC)c1OCC (stereo not drawn)	.	.
